# The full data set covers some 7,900 targets. This sample favours those with a hit. About 0.6% of all pairs of compound and target were hits. Values without a mark were called inactive.
# How the values were obtained:
# Assay in all cases: log2 fold change, soluble protein after heating vs DMSO (PISA); higher = thermal stabilisation; K562 cells, 10 uM, 30 min; active = over 0.2 and 3.5 SD of the protein, either way, in both replicates (recomputed)
# bafetinib = compound: Cc1ccc(NC(=O)c2ccc(CN3CC[C@H](N(C)C)C3)c(C(F)(F)F)c2)cc1Nc1nccc(-c2cncnc2)n1 [bafetinib]
# Summary of the method: (§1)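 Values are thermal stability changes relative to control samples and are taken from duplicates. They are stated as log2 fold changes. Before quantification by TMTpro 16plex LC-MS/MS with equalised channel sums, K562 cells at 2×10^6 cells/mL were treated with 10 μM compound for 30 min, heated in aliquots for 3 min across 48°C-58°C, pooled, extracted in PBS with 0.5% NP-40 at 4°C, and centrifuged at 21,000xg for 90 min to give the soluble supernatant.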
# [1] = compound: Cc1cccc(CC(=O)N2CCc3c2ccc(-c2cn(C)c4ncnc(N)c24)c3F)n1
# Summary of the method: as §1
# nilotinib = compound: Cc1cn(-c2cc(NC(=O)c3ccc(C)c(Nc4nccc(-c5cccnc5)n4)c3)cc(C(F)(F)F)c2)cn1 [nilotinib]
# Summary of the method: as §1
# [2] = compound: Cc1nc(Nc2n[nH]c3c2CN(C(=O)N[C@H](CN(C)C)c2ccccc2)C3(C)C)c2sccc2n1
# Summary of the method: as §1
# dasatinib = compound: Cc1nc(Nc2ncc(C(=O)Nc3c(C)cccc3Cl)s2)cc(N2CCN(CCO)CC2)n1 [dasatinib]
# Summary of the method: as §1
# [3] = compound: Cc1ncc(-c2ccnc(Nc3ccc(S(C)(=O)=O)cc3)n2)n1C(C)C
# Summary of the method: as §1
# [4] = compound: Cn1cc(-c2ccc3c(c2)CCN3C(=O)Cc2cccc(C(F)(F)F)c2)c2c(N)ncnc21
# Summary of the method: as §1
# [5] = compound: Cn1cc(-c2ccc3nnc(C(F)(F)c4ccc5ncccc5c4)n3n2)cn1
# Summary of the method: as §1
# tipifarnib = compound: Cn1cncc1[C@@](N)(c1ccc(Cl)cc1)c1ccc2c(c1)c(-c1cccc(Cl)c1)cc(=O)n2C [tipifarnib]
# Summary of the method: as §1
# mubritinib = compound: FC(F)(F)c1ccc(/C=C/c2nc(COc3ccc(CCCCn4ccnn4)cc3)co2)cc1 [mubritinib]
# Summary of the method: as §1
# [6] = compound: NC(=O)Nc1cc(-c2cccc(F)c2)sc1C(=O)N[C@H]1CCCNC1
# Summary of the method: as §1
# [7] = compound: NC(=O)c1cnc(N[C@@H]2CCCC[C@@H]2N)nc1Nc1cccc(-n2nccn2)c1
# Summary of the method: as §1
# [8] = compound: NC1(c2ccc(-c3nc4ccn5c(=O)[nH]nc5c4cc3-c3ccccc3)cc2)CCC1
# Summary of the method: as §1
# [9] = compound: NCC(=O)Nc1ccc(-n2nc(C(F)(F)F)cc2-c2ccc3c(ccc4ccccc43)c2)cc1
# Summary of the method: as §1
# entinostat = compound: Nc1ccccc1NC(=O)c1ccc(CNC(=O)OCc2cccnc2)cc1 [entinostat]
# Summary of the method: as §1
# vorinostat = compound: O=C(CCCCCCC(=O)Nc1ccccc1)NO [vorinostat]
# Summary of the method: as §1
# citarinostat = compound: O=C(CCCCCCNC(=O)c1cnc(N(c2ccccc2)c2ccccc2Cl)nc1)NO [citarinostat]
# Summary of the method: as §1
# silmitasertib = compound: O=C(O)c1ccc2c(c1)nc(Nc1cccc(Cl)c1)c1ccncc12 [silmitasertib]
# Summary of the method: as §1
# [10] = compound: O=C1NC(=O)C(c2cnc3ccccn23)=C1c1cn2c3c(cc(F)cc13)CN(C(=O)N1CCCCC1)CC2
# Summary of the method: as §1
# [11] = compound: c1cc(OCCN2CCCCC2)cc(-c2n[nH]c3ccc(-c4nnc[nH]4)cc23)c1
# Summary of the method: as §1
# Chain of UniProt P23919 (P23919 whole entry, looked up): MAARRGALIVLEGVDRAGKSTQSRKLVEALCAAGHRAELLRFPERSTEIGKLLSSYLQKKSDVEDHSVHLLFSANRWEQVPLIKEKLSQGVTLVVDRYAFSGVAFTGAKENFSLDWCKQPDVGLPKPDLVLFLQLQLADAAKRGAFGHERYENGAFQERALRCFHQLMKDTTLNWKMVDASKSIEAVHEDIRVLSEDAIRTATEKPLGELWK
# Chain of UniProt Q9NV06 (Q9NV06 whole entry, looked up): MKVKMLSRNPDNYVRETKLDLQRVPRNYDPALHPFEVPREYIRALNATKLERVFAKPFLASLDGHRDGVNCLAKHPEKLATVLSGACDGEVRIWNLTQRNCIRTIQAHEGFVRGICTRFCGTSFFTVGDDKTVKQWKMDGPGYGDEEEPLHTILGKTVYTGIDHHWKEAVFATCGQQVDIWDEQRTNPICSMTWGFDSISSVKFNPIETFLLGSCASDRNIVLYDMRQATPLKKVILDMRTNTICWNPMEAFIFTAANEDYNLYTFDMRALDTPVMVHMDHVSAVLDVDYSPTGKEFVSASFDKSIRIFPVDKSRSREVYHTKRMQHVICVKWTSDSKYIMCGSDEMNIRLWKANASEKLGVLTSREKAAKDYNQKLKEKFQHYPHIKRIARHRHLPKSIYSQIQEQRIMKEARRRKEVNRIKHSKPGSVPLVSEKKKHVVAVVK
# Chain of UniProt P07711 (P07711 whole entry, looked up): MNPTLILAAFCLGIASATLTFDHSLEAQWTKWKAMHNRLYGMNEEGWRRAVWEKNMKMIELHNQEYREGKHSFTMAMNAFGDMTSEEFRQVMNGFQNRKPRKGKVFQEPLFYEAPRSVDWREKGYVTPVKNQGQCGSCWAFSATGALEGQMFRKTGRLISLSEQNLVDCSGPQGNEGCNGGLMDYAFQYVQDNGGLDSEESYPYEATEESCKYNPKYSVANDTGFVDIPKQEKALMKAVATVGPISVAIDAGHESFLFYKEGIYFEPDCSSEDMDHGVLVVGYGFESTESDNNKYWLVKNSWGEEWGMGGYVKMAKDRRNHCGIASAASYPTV
# Chain of UniProt Q96G46 (Q96G46 whole entry, looked up): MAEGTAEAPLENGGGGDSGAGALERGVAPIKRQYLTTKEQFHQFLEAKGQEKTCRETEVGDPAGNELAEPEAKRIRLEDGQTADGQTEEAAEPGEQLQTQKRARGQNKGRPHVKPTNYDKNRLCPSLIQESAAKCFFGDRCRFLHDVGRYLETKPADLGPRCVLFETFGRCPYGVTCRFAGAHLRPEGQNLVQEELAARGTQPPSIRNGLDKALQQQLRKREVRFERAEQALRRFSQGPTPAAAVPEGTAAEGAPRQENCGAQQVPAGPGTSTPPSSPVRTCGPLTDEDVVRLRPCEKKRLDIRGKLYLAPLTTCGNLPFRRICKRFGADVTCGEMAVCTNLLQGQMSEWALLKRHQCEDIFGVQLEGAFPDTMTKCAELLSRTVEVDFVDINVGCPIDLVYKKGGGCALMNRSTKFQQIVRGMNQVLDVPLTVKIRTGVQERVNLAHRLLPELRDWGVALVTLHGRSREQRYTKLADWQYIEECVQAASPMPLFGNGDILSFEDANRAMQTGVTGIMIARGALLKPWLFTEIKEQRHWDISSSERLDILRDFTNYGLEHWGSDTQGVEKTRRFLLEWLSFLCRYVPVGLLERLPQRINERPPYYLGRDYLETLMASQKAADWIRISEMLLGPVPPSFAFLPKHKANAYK
# Chain of UniProt Q7Z2Z2 (Q7Z2Z2 whole entry, looked up): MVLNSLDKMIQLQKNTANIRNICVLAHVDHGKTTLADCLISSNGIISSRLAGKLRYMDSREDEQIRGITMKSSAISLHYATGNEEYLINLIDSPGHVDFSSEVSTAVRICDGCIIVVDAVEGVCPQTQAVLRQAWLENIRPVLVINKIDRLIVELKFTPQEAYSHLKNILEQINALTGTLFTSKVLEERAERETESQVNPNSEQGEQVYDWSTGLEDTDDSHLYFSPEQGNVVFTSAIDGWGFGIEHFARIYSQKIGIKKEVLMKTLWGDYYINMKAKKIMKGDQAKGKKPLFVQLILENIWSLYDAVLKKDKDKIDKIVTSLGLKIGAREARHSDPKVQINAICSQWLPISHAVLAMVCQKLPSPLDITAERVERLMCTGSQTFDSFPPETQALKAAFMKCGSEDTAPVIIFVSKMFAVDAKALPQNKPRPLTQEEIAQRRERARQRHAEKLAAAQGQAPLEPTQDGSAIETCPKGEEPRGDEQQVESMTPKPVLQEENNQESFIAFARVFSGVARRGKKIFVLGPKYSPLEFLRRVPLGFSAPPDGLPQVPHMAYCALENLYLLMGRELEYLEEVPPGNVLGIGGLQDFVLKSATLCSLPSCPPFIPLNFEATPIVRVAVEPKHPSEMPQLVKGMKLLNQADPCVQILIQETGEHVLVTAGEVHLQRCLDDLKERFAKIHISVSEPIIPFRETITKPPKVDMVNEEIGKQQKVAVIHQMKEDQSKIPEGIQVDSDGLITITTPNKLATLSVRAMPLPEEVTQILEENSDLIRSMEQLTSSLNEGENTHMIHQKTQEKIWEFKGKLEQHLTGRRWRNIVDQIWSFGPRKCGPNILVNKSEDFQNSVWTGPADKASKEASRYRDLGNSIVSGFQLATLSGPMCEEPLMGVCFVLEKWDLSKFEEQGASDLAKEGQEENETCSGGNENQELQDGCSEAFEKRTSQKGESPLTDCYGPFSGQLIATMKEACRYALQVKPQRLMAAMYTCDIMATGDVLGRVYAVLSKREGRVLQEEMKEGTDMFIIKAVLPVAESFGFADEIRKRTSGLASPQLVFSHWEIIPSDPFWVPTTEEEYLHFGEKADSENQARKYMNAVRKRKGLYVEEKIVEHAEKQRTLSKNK
# Chain of UniProt Q9NX74 (Q9NX74 whole entry, looked up): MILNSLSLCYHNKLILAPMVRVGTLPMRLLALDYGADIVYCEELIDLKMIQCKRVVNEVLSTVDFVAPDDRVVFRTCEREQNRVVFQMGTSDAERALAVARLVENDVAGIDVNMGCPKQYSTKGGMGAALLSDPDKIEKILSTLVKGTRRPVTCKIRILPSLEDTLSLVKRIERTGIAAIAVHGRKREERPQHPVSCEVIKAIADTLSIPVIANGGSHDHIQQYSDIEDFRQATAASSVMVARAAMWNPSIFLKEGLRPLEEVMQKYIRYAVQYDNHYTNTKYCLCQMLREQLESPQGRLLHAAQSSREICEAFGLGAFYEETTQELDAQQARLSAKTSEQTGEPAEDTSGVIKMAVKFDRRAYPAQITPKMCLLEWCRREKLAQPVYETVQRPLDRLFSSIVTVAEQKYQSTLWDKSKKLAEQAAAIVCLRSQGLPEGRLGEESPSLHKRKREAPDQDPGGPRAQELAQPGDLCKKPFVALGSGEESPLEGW
# Chain of UniProt O75071 (O75071 whole entry, looked up): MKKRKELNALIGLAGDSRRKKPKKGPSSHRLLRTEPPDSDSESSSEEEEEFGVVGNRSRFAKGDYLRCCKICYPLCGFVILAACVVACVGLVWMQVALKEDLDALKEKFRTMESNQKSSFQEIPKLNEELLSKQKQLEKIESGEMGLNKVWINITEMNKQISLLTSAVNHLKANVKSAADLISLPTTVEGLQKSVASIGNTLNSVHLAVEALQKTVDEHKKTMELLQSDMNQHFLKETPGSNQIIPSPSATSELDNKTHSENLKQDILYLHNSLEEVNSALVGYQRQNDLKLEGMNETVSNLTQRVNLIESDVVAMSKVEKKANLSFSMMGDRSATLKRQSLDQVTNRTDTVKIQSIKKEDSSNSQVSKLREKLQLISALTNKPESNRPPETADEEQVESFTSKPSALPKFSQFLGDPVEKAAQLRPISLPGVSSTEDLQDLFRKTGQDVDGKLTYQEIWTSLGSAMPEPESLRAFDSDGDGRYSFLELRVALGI
# Chain of UniProt Q9H2U1 (Q9H2U1 whole entry, looked up): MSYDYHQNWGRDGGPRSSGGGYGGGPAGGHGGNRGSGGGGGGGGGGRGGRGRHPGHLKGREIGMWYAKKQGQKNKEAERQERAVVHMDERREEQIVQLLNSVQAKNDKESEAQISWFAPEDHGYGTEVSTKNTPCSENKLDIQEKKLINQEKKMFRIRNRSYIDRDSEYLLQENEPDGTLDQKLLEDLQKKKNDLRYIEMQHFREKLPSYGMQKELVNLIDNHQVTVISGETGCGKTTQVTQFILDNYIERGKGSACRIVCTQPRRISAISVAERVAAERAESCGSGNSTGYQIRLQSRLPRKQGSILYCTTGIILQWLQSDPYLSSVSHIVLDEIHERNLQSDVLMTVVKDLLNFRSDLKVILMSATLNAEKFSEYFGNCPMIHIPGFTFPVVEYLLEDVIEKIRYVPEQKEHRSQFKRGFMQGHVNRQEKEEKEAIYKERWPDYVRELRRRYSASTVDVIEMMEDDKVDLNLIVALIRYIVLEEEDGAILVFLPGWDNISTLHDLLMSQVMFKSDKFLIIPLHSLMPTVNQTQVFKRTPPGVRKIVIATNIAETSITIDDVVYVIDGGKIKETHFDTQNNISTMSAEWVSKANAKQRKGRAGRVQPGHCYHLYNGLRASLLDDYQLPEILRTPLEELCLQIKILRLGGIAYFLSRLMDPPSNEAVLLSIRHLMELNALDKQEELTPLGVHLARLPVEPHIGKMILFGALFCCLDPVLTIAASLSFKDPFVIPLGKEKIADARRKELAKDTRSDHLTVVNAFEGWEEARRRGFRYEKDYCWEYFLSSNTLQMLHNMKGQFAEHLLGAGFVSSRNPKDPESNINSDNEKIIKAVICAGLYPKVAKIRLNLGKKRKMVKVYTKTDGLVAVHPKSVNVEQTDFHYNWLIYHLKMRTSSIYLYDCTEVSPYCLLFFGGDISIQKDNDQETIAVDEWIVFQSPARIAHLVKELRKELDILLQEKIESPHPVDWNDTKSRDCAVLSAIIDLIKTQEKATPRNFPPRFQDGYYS
# Chain of UniProt P24534 (P24534 whole entry, looked up): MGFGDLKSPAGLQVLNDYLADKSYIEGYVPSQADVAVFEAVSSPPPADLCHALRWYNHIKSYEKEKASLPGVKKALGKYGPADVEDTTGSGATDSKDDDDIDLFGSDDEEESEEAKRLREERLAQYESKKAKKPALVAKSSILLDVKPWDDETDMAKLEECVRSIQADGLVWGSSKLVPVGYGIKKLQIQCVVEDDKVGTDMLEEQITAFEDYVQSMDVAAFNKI
Target,log2 fold change (bafetinib),log2 fold change [1],log2 fold change (nilotinib),log2 fold change [2],log2 fold change (dasatinib),log2 fold change [3],log2 fold change [4],log2 fold change [5],log2 fold change (tipifarnib),log2 fold change (mubritinib),log2 fold change [6],log2 fold change [7],log2 fold change [8],log2 fold change [9],log2 fold change (entinostat),log2 fold change (vorinostat),log2 fold change (citarinostat),log2 fold change (silmitasertib),log2 fold change [10],log2 fold change [11]
DCAF13 (UniProt Q9NV06),0.178,0,0.006,0.102,0.077,-0.05,-0.249,-0.173,0.193,-0.106,-0.004,0.049,0.196,0.077,-0.058,0.004,-0.044,0.108,0.054,-0.077
EFCAB14 (UniProt O75071),-0.008,-0.056,0.084,0.011,0.075,0.003,-0.123,-0.048,-0.062,0.081,0.024,0.218,-0.123,-0.006,0.007,-0.057,0.181,0.022,-0.031,-0.075
CUEDC2 (UniProt Q9H467),-0.072,0.003,-0.006,-0.045,0.049,-0.055,0.02,-0.009,0.028,0.042,0,-0.105,-0.043,-0.056,-0.009,-0.039,0.096,0.008,-0.055,0.002
CTSL (UniProt P07711),-0.261,-0.046,0.041,0.103,0.14,0.004,0.013,0.045,0.145,-0.006,0.082,-0.045,-0.123,0.039,-0.074,-0.053,-0.018,0.027,-0.079,-0.011
EFL1 (UniProt Q7Z2Z2),-0.043,-0.014,-0.147,-0.052,-0.077,0.003,0.021,0.028,-0.026,-0.109,0.001,-0.023,-0.106,-0.026,0.025,0.071,0.047,0.017,-0.025,-0.023
DFFB (UniProt O76075),0.042,-0.032,-0.047,-0.156,-0.057,0.056,-0.053,0.002,-0.072,0.019,0.028,-0.064,-0.037,0.069,0,0.016,0.057,0.087,0.048,-0.08
DUS2 (UniProt Q9NX74),-0.017,-0.025,-0.243,-0.032,-0.07,0.014,-0.072,0.01,0.094,0.045,0.051,-0.066,-0.091,-0.004,0.008,0.041,0.124,0.092,-0.424 (active),0.038
FAM50A (UniProt Q14320),-0.035,-0.045,-0.016,-0.096,-0.134,0.029,-0.021,0.044,-0.031,0.083,0.003,-0.008,-0.087,-0.082,0.045,0.011,0.095,0.071,-0.001,-0.019
DBNL isoform 3 (UniProt Q9UJU6),0.048,-0.007,-0.05,-0.071,-0.098,-0.013,-0.003,0.057,-0.096,0.032,0.021,-0.022,-0.109,-0.061,-0.003,-0.01,0.063,0.058,0.012,0.007
DHX36 (UniProt Q9H2U1),0.065,0.015,-0.066,0.052,-0.01,0.045,-0.076,-0.059,0.002,-0.128,0,0.025,-0.028,0.056,-0.003,-0.028,0.014,0.009,0.11,-0.283 (active)
EDC4 (UniProt Q6P2E9),0.006,0,0.013,-0.077,-0.018,-0.119,-0.046,-0.031,-0.038,-0.019,-0.06,-0.024,-0.026,-0.082,0.026,-0.023,0.035,-0.05,-0.066,-0.253 (active)
DTYMK (UniProt P23919),0.044,0.007,0.042,0.041,-0.151,-0.029,0.045,0.002,-0.019,0.078,0.005,-0.011,-0.169,-0.014,-0.035,0.043,0.047,-0.04,-0.058,-0.071
DYNC1I2 isoform 5 (UniProt Q13409),-0.071,-0.018,0.015,0.002,-0.012,0.011,0.003,-0.008,-0.038,0.046,-0.021,-0.016,-0.023,0.059,-0.018,-0.044,0.015,0.004,-0.012,0.004
DUS3L (UniProt Q96G46),-0.041,-0.02,-0.073,-0.059,-0.005,0.021,-0.064,-0.017,0.053,-0.115,0.113,-0.012,0.194,0.003,0.003,0.093,0.058,0.112,-0.176,-0.029
EEF1B2 (UniProt P24534),0.006,0.025,-0.042,-0.03,0.026,0.043,-0.057,-0.054,-0.109,0.058,0.012,-0.112,-0.035,-0.09,0.04,0.02,0.004,0.027,-0.007,-0.035
EBNA1BP2 (UniProt Q99848),0.312,-0.114,0.114,-0.089,0.226,-0.004,-0.499,-0.176,0.134,-0.124,0.05,0.006,0.195,0.158,-0.029,0.133,0.041,0.151,0.352,-0.292

# Reference: the supplement of paper PMC10849652
